Only some compounds are listed: those with a hit (about 3% of all), similar ones and a draw of the others.
PMP22 txn prim – PMP22 gene transcription modulation; actives 2% (n = 43,000); AID 1508649; S16 Pmp22-F2sN Schwann cells, FLuc/NLuc coincidence luminescence, 24 h; Potency, µM (highest dose often 57.5 µM), inactives show at the top dose activity change, negative = inhibition, most hits filed as inhibitors; active = clear falling dose curves in both reporters; inconclusive = both reporters move, but less clearly or upward; inactive = either reporter flat; the % is the NLuc reporter signal; also: potency is read from the fitted curve at half-maximal effect; % is scaled to controls: 0 for no effect and ±100 for the full control effect
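qHTS, 1536-well. Cells seeded, compounds added by pin tool, 24 h 37C. Nano-Glo reagent 1 (lysis/FLuc), 10 min RT, read; Stop&Glo, 10 min RT, read NLuc.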
S16 F2sN tox – cytotoxicity in S16 Pmp22-F2sN Schwann cells; S16 Pmp22-F2sN Schwann cells viability, CellTiter-Glo, 24 h; Potency, µM (highest dose often 57.5 µM), without a hit: at the top dose activity change, negative = cytotoxicity, usual class: cytotoxic; actives 0.48% (n = 43,000); AID 1508642; also: potency is read from the fitted curve at half-maximal effect; % is scaled to controls: 0 for no effect and ±100 for the full control effect; nearly all actives have a fitted effect of over 65% in size
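S16 Pmp22-F2sN Schwann cells (500-1,000/well) in phenol-red-free DMEM with 10% FBS received 23 nL compound by pin tool for 24 h at 37 °C. Viability was then read as CellTiter-Glo luminescence after 15 min at room temperature.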
p53null 39C kill – selectivity test: cytotoxicity in p53 null cells, nonpermissive temperature; AID 904; Potency, µM (titrated, usually from 46.1 µM), for inactives: at the highest dose activity, negative = cell killing, hits mostly cytotoxic; actives 0.97% (n = 55,000); H1299 p53-null (neo) cells, 39C, ATPlite viability, 24 h;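 also: potency is read from the fitted curve at half-maximal effect; 0% = DMSO only and -100% = full killing by 100 µM tamoxifen; nearly all actives have a fitted effect of over 50% in size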
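H1299 lung cancer cells, p53-null (H1299-neo) or expressing p53 A138V (H1299-p53A138V), were plated overnight at 37C, then exposed to compounds at up to 46 uM for 24 hr at 39C. Viability was read by ATP-based luminescence.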
p53null 32C kill – selectivity test: cytotoxicity in p53 null cells, permissive temperature; Potency, µM (top dose mostly 46.1 µM), for inactives: at the highest dose activity change, negative = cytotoxicity, most hits filed as cytotoxic; actives 0.62% (n = 55,000); H1299-neo p53 null cells, ATP luminescence, 24 h, 32C; AID 903;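 also: potency is read from the fitted curve at half-maximal effect; 0% = DMSO only and -100% = full killing by 100 µM tamoxifen; nearly all actives have a fitted effect of over 55% in size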
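AC50 values derive from Hill modelling of qHTS concentration-response data (up to 46 uM) in H1299-neo cells. Cells were treated 24 h at 32C following overnight attachment at 37C; viability was read as cellular ATP.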
SKOV3 invasion – ovarian cancer metastasis inhibition, 3D TME model. SKOV3ip1-GFP adhesion/invasion on 3D omental model, fluorescence. Potency, µM (series often up to 45.8 µM), inactives show at the top dose activity change, negative = inhibition, actives largely listed as inhibitors. actives 0.1% (n = 46,000). AID 1963576;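 also: potency is read from the fitted curve at half-maximal effect; plate controls were DMSO wells for no effect and tomatine positive control wells for full effect; nearly all actives have a fitted effect of over 65% in size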
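Primary human omental fibroblast/mesothelial 3D culture pre-formed 48 h. SKOV3ip1-GFP cells added with compounds (0.36-46 umol/L), incubated 2 h RT/16 h 37 C, fixed; GFP cells quantified at 488/509 nm.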
pS6 MEF inh – mTORC1 pathway inhibition measured by phospho-rpS6 | Tsc2-/- p53-/- MEF, phospho-rpS6 immunofluorescence/PI, 24 h | Potency, µM (highest dose often 38.3 µM), inactives show at the highest dose activity change, negative = inhibition, hits mostly inhibitors | actives 0.78% (n = 44,000);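 also: potency is read from the fitted curve at half-maximal effect; plate controls were DMSO for no effect and rapamycin for full effect; nearly all actives have a fitted effect of over 50% in size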
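Read-out: phospho-S6 Alexa-488 intensity over PI intensity per well, scored as % active cells using thresholds from rapamycin (7.5 nM) and DMSO controls. Tsc2-/-, p53-/- MEFs exposed to compound for 24 h; PI cell count recorded as viability.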
NLuc sat counter – NanoLuc enzyme inhibition artifact for PMP22 screen; shares compounds with PMP22 txn prim; Secreted NLuc enzyme (filtered S16 cell medium), Nano-Glo luminescence; Potency, µM (highest dose often 57.5 µM), for inactives: top-dose activity change, negative = inhibition, usual class: inhibitors; actives 4% (n = 690); also: potency is read from the fitted curve at half-maximal effect; % is scaled to controls: 0 for no effect and ±100 for the full control effect
NLuc Km ctr – inhibits NanoLuc under Km conditions, PMP22 counter-screen; AID 1508639; shares compounds with PMP22 txn prim; actives 5% (n = 690); secreted NLuc enzyme, coelenterazine luminescence, Km conditions; Potency, µM (series often up to 57.5 µM), inactives show at the highest dose activity change, negative = inhibition, usual class: inhibitors; also: potency is read from the fitted curve at half-maximal effect; % is scaled to controls: 0 for no effect and ±100 for the full control effect
FLuc counter – inhibits firefly luciferase, PMP22 counter-screen. shares compounds with PMP22 txn prim. purified P. pyralis FLuc, luminescence, 10 min. Potency, µM (titrated, usually from 57.5 µM), for the others: top-dose activity, negative = inhibition, usual class: inhibitors. 690 tested, under 10 active; also: % of control where 0% means no effect
Target sequence (P08659 whole entry, looked up): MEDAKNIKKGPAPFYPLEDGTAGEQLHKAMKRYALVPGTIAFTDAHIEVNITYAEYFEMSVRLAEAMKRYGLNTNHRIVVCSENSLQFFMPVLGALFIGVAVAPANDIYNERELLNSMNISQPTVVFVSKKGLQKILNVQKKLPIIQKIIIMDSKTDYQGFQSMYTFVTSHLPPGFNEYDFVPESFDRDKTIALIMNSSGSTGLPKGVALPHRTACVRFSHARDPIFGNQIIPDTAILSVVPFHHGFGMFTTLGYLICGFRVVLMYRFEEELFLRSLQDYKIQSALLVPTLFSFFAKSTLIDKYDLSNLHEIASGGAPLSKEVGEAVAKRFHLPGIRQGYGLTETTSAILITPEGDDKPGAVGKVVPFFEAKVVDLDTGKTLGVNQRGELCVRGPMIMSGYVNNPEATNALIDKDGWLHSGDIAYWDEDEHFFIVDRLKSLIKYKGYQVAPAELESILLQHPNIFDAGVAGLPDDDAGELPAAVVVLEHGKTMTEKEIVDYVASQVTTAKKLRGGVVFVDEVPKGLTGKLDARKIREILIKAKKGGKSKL
S16 F2sN tox cnf – S16 Schwann cell cytotoxicity, confirmatory; shares compounds with PMP22 txn prim; S16 Schwann cells viability, CellTiter-Glo ATP luminescence, 24 h; Potency, µM (series often up to 57.5 µM), for inactives: at the highest dose activity change, negative = viability loss, usual class: cytotoxic; actives 7% (n = 690); also: potency is read from the fitted curve at half-maximal effect; % is scaled to controls: 0 for no effect and ±100 for the full control effect
PMP22 txn cnf – PMP22 transcription modulation, confirmatory. S16 Schwann cells Pmp22-F2sN, dual luciferase, 24 h. shares compounds with PMP22 txn prim. actives 22% (n = 690). Potency, µM (titrated, usually from 57.5 µM), for the others: top-dose activity change, negative = inhibition, actives largely listed as inhibitors; active = clear falling dose curves in both reporters; inconclusive = both reporters move, but less clearly or upward; inactive = either reporter flat; the % is the FLuc reporter signal; also: potency is read from the fitted curve at half-maximal effect
PMP22 prot conf – confirmation of modulators of rat PMP22 protein expression | S16 Schwann cells Pmp22-HiBiT, luminescence, 48 h | Potency, µM (top dose mostly 27.9 µM), inactives show at the highest dose activity change, negative = inhibition, actives largely listed as inhibitors | shares compounds with PMP22 txn prim | 95 tested, under 10 active
* marks the source's active call; other numbers are inactive results. Unless noted, calls follow the shape of the dose curve; as a rule, active = well fitted curve in the direction sought with a large enough effect; inconclusive = small, poorly fitted or top-dose-only effect, or another doubt; inactive = no such curve, though single readings can be large; an effect the other way counts as inactive or inconclusive.

What do the screens show for `CC1(O)CC(c2nc(-c3ccc4ccc(-c5ccccc5)nc4c3)c3c(N)nccn23)C1` (centres undefined)?
SKOV3 invasion: 3.3%

Results for O=C(CCS(=O)(=O)c1ccc(Br)s1)Nc1cc(C(F)(F)F)cc(C(F)(F)F)c1 ?
PMP22 txn prim: 20µM*; S16 F2sN tox: inconclusive; p53null 39C kill: inconclusive; p53null 32C kill: 5.5%; SKOV3 invasion: inconclusive; pS6 MEF inh: -28.6%; NLuc sat counter: 0.2%; NLuc Km ctr: -14.4%; FLuc counter: -4.0%; S16 F2sN tox cnf: inconclusive; PMP22 txn cnf: inconclusive

How did CCn1c(CC2C(=O)N(C)c3ccc(Br)cc32)nc2ccccc2c1=O (centres undefined) do in these assays?
PMP22 txn prim: inconclusive; S16 F2sN tox: -20.6%; p53null 39C kill: inconclusive; p53null 32C kill: -0.2%; SKOV3 invasion: inactive; pS6 MEF inh: inconclusive

What do the screens show for `O=C(NC1CCCCC1)c1ccc(S(=O)(=O)N2CCCC2)cc1`?
p53null 39C kill: -5.4%; p53null 32C kill: -1.1%

Results for CCOc1ccc(CN2C(=O)C(=O)c3cccc(C)c32)cc1OC ?
PMP22 txn prim: 11.3µM*; S16 F2sN tox: 14.0%; p53null 39C kill: 20µM*; p53null 32C kill: -0.6%; SKOV3 invasion: -5.1%; pS6 MEF inh: -21.5%; NLuc sat counter: inconclusive; NLuc Km ctr: inconclusive; FLuc counter: -12.9%; S16 F2sN tox cnf: -11.5%; PMP22 txn cnf: inconclusive

From PubChem
